Source: PubChem BioAssay
Jurkat NFkB inh = inhibitors of induced NF-kB luciferase reporter, primary screen, TCR NF-kB activation inhibitor project, cell-based, luminescence, uHTS | Jurkat, PMA/ionomycin-induced NF-kB luciferase reporter | inhibition, % at 4 µM | 0.53% of 330,000 active; in the data active = inhibition above about 50%
Beta apoptosis = inhibitors of cytokine-induced beta cell apoptosis, primary screen, luminescence; INS-1E cytokine-induced death, ATP luminescence, 48 h; percent of positive-control rescue, neutral wells zero; protection from apoptosis, % (concentration not given with the values); 0.8% of 300,000 active;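 active = Every replicate reaches about 75%, or at least half do and their mean reaches it too, limit read from the data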;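 note: 0% = cytokine-treated negative control wells and 100% = positive control rescue; higher means more ATP so stronger rescue from cytokine killing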
697 NFkB inh = inhibitors of PMA/ionomycin-induced NF-kB reporter, 697 cells, primary screen, B-cell NF-kB inhibitor project, cell-based, luminescence, uHTS. 697 B-cell NF-kB luciferase reporter, 16 h. inhibition, % at 4 µM. 0.33% of 330,000 active. AID 435022, 2010; in the data active = inhibition above about 35%
CSC inhib = cancer stem cell viability inhibitors, primary screen, luminescence | AID 2717, 2010 | 1.1% of 300,000 active | cancer stem cell-like cells viability | inhibition, % at 7.5 µM; in the data active = inhibition above about 75%; tested in HMLE shEcad cells
Gli-Sufu antag = Gli-Sufu pathway antagonists, primary screen, luciferase luminescence, Sufu-KO-LIGHT cells, uHTS | Sufu-KO-LIGHT fibroblasts, Gli luciferase reporter luminescence | inhibition, % at 5 µM | 0.74% of 340,000 active;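 active = inhibition above about 55%, limit read from the data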;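 note: 0% = DMSO-treated cells and 100% = wells with medium but no cells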
Mdm2-MdmX inh = inhibitors of human Mdm2-MdmX association, primary screen, cell-based, luminescence, split luciferase, SaOS-2, uHTS; Protein Mdm4 (Homo sapiens) + E3 ubiquitin-protein ligase Mdm2 (Homo sapiens), …; SaOS-2 split-luciferase Mdm2/MdmX complementation; inhibition, % at 8 µM; 3% of 330,000 active; AID 485346, 2010;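 active = inhibition of at least 50% at 8 µM in the primary screen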
Target sequence (O15151 whole entry, looked up): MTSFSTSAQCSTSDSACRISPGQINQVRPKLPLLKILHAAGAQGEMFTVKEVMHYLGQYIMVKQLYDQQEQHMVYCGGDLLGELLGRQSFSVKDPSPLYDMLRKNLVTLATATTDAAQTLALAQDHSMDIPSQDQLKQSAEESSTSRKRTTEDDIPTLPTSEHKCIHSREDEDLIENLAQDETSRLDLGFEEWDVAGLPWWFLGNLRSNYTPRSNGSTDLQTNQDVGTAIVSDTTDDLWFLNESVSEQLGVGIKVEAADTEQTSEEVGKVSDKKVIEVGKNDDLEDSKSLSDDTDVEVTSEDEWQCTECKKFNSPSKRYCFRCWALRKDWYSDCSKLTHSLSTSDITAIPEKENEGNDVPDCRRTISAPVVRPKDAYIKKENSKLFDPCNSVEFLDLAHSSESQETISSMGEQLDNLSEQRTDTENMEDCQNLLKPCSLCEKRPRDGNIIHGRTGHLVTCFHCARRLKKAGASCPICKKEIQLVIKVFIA
Target sequence (Q00987 whole entry, looked up): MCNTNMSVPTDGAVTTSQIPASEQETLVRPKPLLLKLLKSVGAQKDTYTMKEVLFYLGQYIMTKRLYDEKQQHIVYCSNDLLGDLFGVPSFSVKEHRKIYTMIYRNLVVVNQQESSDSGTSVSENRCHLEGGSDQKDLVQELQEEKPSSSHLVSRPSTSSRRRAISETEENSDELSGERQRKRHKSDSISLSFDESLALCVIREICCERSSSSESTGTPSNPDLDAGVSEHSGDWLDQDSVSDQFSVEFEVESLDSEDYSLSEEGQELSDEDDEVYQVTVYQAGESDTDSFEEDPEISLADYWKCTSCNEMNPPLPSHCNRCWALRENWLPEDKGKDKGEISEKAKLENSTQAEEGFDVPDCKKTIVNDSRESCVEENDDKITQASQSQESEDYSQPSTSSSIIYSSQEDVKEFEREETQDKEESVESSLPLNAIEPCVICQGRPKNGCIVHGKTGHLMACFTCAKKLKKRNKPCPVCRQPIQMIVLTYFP
* = called active by the depositor; x = no result given. Only some compounds are listed: those with a hit (about 4.5% of all), similar ones and a draw of the others.

SMILES | Jurkat NFkB inh | Beta apoptosis | 697 NFkB inh | CSC inhib | Gli-Sufu antag | Mdm2-MdmX inh
CCCCOc1ccc(C(=O)N2CCNC(=O)C2)cc1 | -4 | -8 | 9 | x | -7 | 21
CCSc1nc(-c2ccccc2)c2cc(Cl)ccc2n1 | 0 | x | 2 | -18 | -2 | 21
Cc1ccc(S(=O)(=O)N2CCN(Cc3ccco3)CC2)c(C)c1 | 2 | 4 | 3 | 4 | 9 | 0
COc1cc(OC)cc(-c2c(-c3cccs3)c3cc(-c4ccc(N(C)C)nc4)ccc3n2C)c1 | -31 | 9 | -14 | 86* | 19 | 20
CCOC(=O)c1c(S(=O)(=O)NCC(=O)Nc2cc(C)ccc2OC)c(C)n(C)c1C | 11 | -3 | 2 | -6 | 3 | 2
C/C(=N\Nc1nc2ccccc2[nH]1)c1ccccn1 | 29 | 92* | -103 | x | x | 32
Cc1sc2ncnc(NCC3CCCO3)c2c1C (centres undefined) | 13 | 5 | 6 | -3 | 22 | 4
C#CCOCCOCCOCCNc1nc(N2CCN(C(=O)CCCCCCCCCCNC(=O)[C@H](CCCCN)n3cc(C[C@@H](C)CC)nn3)CC2)nc(N2CCN(C(=O)CCCCCCCCCCNC(=O)[C@H](CCCCN)n3cc(C[C@@H](C)CC)nn3)CC2)n1 | x | 114* | x | 166* | 7 | x
COc1ccccc1CNC(=O)Cn1cc([N+](=O)[O-])ccc1=O | 2 | -8 | 8 | -6 | 1 | 11
NNC(=O)COc1ccc(F)cc1 | 10 | -11 | 2 | -7 | -13 | 7
CCCc1cc(=O)[nH]c(SC(C)C(=O)N2c3ccccc3CC2C)n1 (centres undefined) | -8 | -6 | 25 | -8 | -7 | 18
N#Cc1nc(Nc2cc(F)cc(F)c2)c2ncn(CC(F)F)c2n1 | -41 | -3 | -90 | 28 | -81 | -24
COc1cccc(OCCn2cc(/C=N/NC(=O)c3ccncc3)c3ccccc32)c1 | 1 | -1 | -23 | -2 | -8 | -10
CCN(CC)CCOC(=O)c1ccc(N/C=C(/C#N)c2nc(-c3ccc4c(c3)OCO4)cs2)cc1 | -23 | 113* | -34 | -5 | -9 | 22
FC(F)(F)c1ccc(-c2noc(CN3CCCN(C4CCCCC4)CC3)n2)cc1 | 4 | -4 | -22 | 106* | 1 | 28
COc1ccc(OC)c(S(=O)(=O)Nc2cc(OC)c(Cl)cc2OC)c1 | 16 | -1 | 7 | -3 | 30 | 11
COc1ccc(CCN2C(=S)N(C)C(=O)C2CC(=O)Nc2ccc(OC)cc2)cc1 (centres undefined) | -8 | 2 | 21 | 97* | 2 | 0
N#CCC(=O)N/N=C/c1cc(-c2ccccc2)n(-c2ccc(Cl)cc2)c1-c1ccccc1 | 7 | 109* | 27 | 52 | 15 | 49
CCOC(=O)c1cc(NC(=O)c2ccc(C)cc2)c(=O)oc1-c1ccccc1 | 8 | -4 | 9 | -9 | 8 | -3
CC(C(=O)NCCS(=O)(=O)c1ccc(Cl)cc1)S(=O)(=O)c1ccccc1 (centres undefined) | -7 | 3 | 0 | 1 | -2 | 20
CN(C)c1nc2c(N)ncnc2n1C1OC(CO)C(O)C1O (centres undefined) | x | x | x | x | -6 | x
C#CCOCCOCCOCCNc1nc(N2CCN(C(=O)CCCCCCCCCCNC(=O)[C@H](CCCCN)n3cc(CCO)nn3)CC2)nc(N2CCN(C(=O)CCCCCCCCCCNC(=O)[C@H](CCCN=C(N)N)n3cc(C[C@@H](C)CC)nn3)CC2)n1 | 15 | 63 | 1 | 135* | 14 | 11
Cc1csc2nc(O)c(C(=O)NCCC3=CCCCC3)c(=O)n12 | 5 | x | -4 | -13 | 11 | 39
CCN(CC(=O)Nc1ccc2c(c1)OCCO2)C(=O)/C=C/c1cccc(Br)c1 | -33 | -2 | -20 | 33 | -31 | -50
O=C1c2cccc3cccc(c23)C(=O)N1CCN1CCN(CC(O)COCc2ccc(Cl)cc2)CC1 (centres undefined) | 11 | -1 | -25 | 82* | 29 | 13
SMILES | Jurkat NFkB inh | Beta apoptosis | 697 NFkB inh | CSC inhib | Gli-Sufu antag | Mdm2-MdmX inh
CCN1C(=O)C(O)(CC(=O)/C=C/C=C/c2ccccc2)c2ccccc21 (centres undefined) | 9 | -6 | -1 | 17 | 6 | 27
Clc1ccc(/C=N/N2CCN(Cc3ccccc3Cl)CC2)cc1 | 5 | 1 | -6 | x | 6 | 3
Cc1sc2nc(C3CC3)nc(N3CCN(C(=O)c4ccc(Cl)cc4)CC3)c2c1C | 3 | 6 | -15 | 10 | 11 | 8
CCN(CC)CCOC(=O)c1ccc(N/C=C(/C#N)c2nc(-c3ccc(OC)cc3)cs2)cc1 | 24 | 9 | -7 | 9 | 4 | 17
CC(C)n1cnc2c(NCc3ccccc3)cc(Cc3ccc(F)cc3)cc21 | -11 | 11 | 3 | 129* | -5 | 0
Cc1cccc(N/N=C/c2ccccc2O)c1 | 8 | -1 | -56 | 94* | 16 | -68
O=C(Nc1ccc([N+](=O)[O-])cc1)Nc1nc(-c2ccc(Cl)s2)cs1 | x | 129* | x | 97* | 60* | x
COc1ccc(CN(C)C(=O)CSc2nnc(C3CC3)n2C2CC2)cc1 | -6 | x | -17 | x | -3 | 25
COc1cccc(N2CCN(Cc3nc4scc(-c5ccccc5)c4c(=O)[nH]3)CC2)c1 | 28 | -4 | -22 | 82* | -6 | 39
O=C(/C(=C/O)N=Nc1ccc(Cl)cc1)c1ccncc1 | 6 | 15 | -1 | 77* | -10 | 29
Cc1ccc(OC/C(O)=C(\C#N)c2nc3ccccc3s2)cc1 | 7 | 11 | -19 | 78* | -6 | 11
CN(C)CCNc1ccc(CO)c2sc3ccc(O)cc3c(=O)c12 | x | x | x | x | 77* | x
CN1CCN(/N=C/c2ccc(N(c3ccccc3)c3ccccc3)cc2)CC1 | -12 | 2 | -32 | 86* | -8 | 29
C=CCc1cc(Cl)ccc1OCCOCCNC(C)CC (centres undefined) | -12 | 10 | 13 | 131* | 12 | 25
COc1ccccc1NC(=O)CN1CCN(C(=O)C2CCCO2)CC1 (centres undefined) | -3 | 0 | -8 | -9 | -7 | 6
